{"source": "PubChem BioAssay AID624117", "about": "(National Center for Advancing Translational Sciences (NCATS), 2012)", "note": "Records with an inconclusive call do not appear. Unmarked numbers belong to inactive results. Calls come from the whole dose curve; as a rule, active = well fitted curve in the direction sought with a large enough effect; inconclusive = small, poorly fitted or top-dose-only effect, or another doubt; inactive = no such curve, though single readings can be large or run the other way.", "data": [{"test": "qHTS Assay for Rab9 Promoter Activators: Hit Validation Using Renilla Luciferase Read-Out; note: % of control where 0% means no effect", "details": "Huh7 NPC1 promoter Renilla luciferase reporter, 24 h; series mostly up to 76.9 µM; activation (negative = inhibition): at the top concentration", "in_short": "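Hit validation in Huh7 NPC promoter-luciferase reporter line: compound treatment 24 h at 37 deg C, then luminescence measured after 10 min room-temperature incubation with […] reagent.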", "units": {"activation (negative = inhibition)": "%"}, "values": [{"smiles": "O=C(C[N+]1(CC#Cc2ccccc2)CCCCC1)c1ccccc1", "activation (negative = inhibition)": 5.82}, {"smiles": "O=C(C1COc2ccccc2O1)N1CCN(S(=O)(=O)c2ccccc2)CC1", "note": "(configuration not stated)", "activation (negative = inhibition)": 5.12}, {"smiles": "O=C(CCCOc1ccc(Cl)cc1)N1CCCCC1", "activation (negative = inhibition)": -3.94}, {"smiles": "Cc1ccc(C(=O)c2cn[nH]c2-c2ccccc2O)cc1", "activation (negative = inhibition)": -8.79}, {"smiles": "O=C(CSc1nnc(Cc2cc(=O)[nH]c(=O)[nH]2)n1-c1ccc(Cl)cc1)NC1CCCC1", "activation (negative = inhibition)": 2.15}, {"smiles": "COCCNC(=O)CN1C(=O)NC(c2ccccc2)(c2ccccc2)C1=O", "activation (negative = inhibition)": 2.14}, {"smiles": "Cc1nnc2n(c1=O)N=C(c1ccc(Cl)cc1)CS2", "activation (negative = inhibition)": -12.3}, {"smiles": "O=C(CCCn1c(=O)oc2ccccc21)N1CCN(c2ccccn2)CC1", "activation (negative = inhibition)": -0.368}, {"smiles": "Nc1ccccc1C(=O)N/N=C1/C2CN3CCN(C2)CC1(Cc1ccccc1)C3", "activation (negative = inhibition)": -14.9}, {"smiles": "COc1ccc(NC(=O)Nc2ccc(Cc3ccncc3)cc2)cc1OC", "activation (negative = inhibition)": 5.7}, {"smiles": "CCCCn1c(Nc2ccc(OC)cc2)nc2ccccc21", "activation (negative = inhibition)": -1.27}, {"smiles": "O=C(COc1ccccc1F)Nc1ccc(-c2nc3ccccc3s2)cc1", "activation (negative = inhibition)": -14.2}, {"smiles": "Cc1ccc(NC(=O)COC(=O)C2C3CC4OC(=O)C2C4C3)cc1Cl", "note": "(configuration not stated)", "activation (negative = inhibition)": -7.4}, {"smiles": "CCC1=[N+](CC(=O)c2ccc(C)cc2)CCn2cccc21", "activation (negative = inhibition)": -5.44}, {"smiles": "Cc1ccc(C)c(Nc2cc(C)nc3ncnn23)c1", "activation (negative = inhibition)": -3.45}, {"smiles": "CCCc1cc(C(=O)Nc2ccccc2SC)no1", "activation (negative = inhibition)": 24.4}, {"smiles": "CC(=O)NC(=S)Nc1ccc2oc(-c3cc(F)c(F)cc3Cl)nc2c1", "activation (negative = inhibition)": 0.138}, {"smiles": "CC(=O)Nc1ccc(NC(=O)COc2ncnc3ccccc23)cc1", "activation (negative = inhibition)": 5.67}, {"smiles": "CC(Sc1nnc(C(F)(F)F)n1C)C(=O)Nc1ccc(S(N)(=O)=O)cc1", "note": "(configuration not stated)", "activation (negative = inhibition)": -17.9}, {"smiles": "COc1ccc(-n2cc(-c3ccc(Cl)cc3)[nH]c2=S)cc1", "activation (negative = inhibition)": -11.6}, {"smiles": "CC(C)C(NC(=O)c1ccc([N+](=O)[O-])cc1Cl)C(=O)N1CCCC1", "note": "(configuration not stated)", "activation (negative = inhibition)": 1.06}, {"smiles": "Cn1c(CCN2CCN(c3ccccc3)CC2)nc2cc(NC(=O)c3ccco3)ccc21", "activation (negative = inhibition)": 11}]}]}
